This note sets out measurements from PubChem BioAssay (NCI).

Among the test systems are SK-MEL-2 melanoma; SN12C renal; TK-10 renal; ACHN renal; CAKI-1 renal; A498 renal; CCRF-CEM leukemia; RPMI-8226 leukemia; OVCAR-8 ovarian; OVCAR-5 ovarian; OVCAR-4 ovarian; SK-OV-3 ovarian; IGROV1 ovarian; OVCAR-3 ovarian; HS 578T breast; NCI/ADR-RES ovarian; UO-31 renal; MOLT-4 leukemia; SR leukemia; EKVX NSCLC.
Common to all, as to assay: NCI-60 one-dose screen, 48 h (100 = growth as untreated, 0 = no growth, -100 = all killed)
Conditions in all cases: 10 µM unless noted

Compounds without any hit were thinned out: in the full panel of roughly 83,000, 20% have a hit.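 Values shown are percent growth following 48 h exposure of cells in 96-well plates to a single concentration of compound; below 10 was considered active.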 A number with no mark means an inactive call. The source made the active and inactive calls.

With `N#C/C(=N\Nc1ccc(Cl)cc1)C(=O)C1CC1`, the growth with SK-MEL-2 melanoma is 11.8%; in the test on SN12C renal it was 41.4%; in the test with TK-10 renal, 52.9%; in the test on ACHN renal, 69.1%; in the test on CAKI-1 renal it was 49.1%; with A498 renal, 43.4%. In addition, the growth was 64.3% with CCRF-CEM leukemia; 44.4% in the test with RPMI-8226 leukemia; 63.3% with OVCAR-8 ovarian; 91.9% with OVCAR-5 ovarian; 31.2% with OVCAR-4 ovarian; 65.6% in the test on SK-OV-3 ovarian. Besides, the growth with IGROV1 ovarian is 54.2%; in the test with OVCAR-3 ovarian it was 39.8%; in the test with HS 578T breast it was 23.7%; with NCI/ADR-RES ovarian, 79.8%.
For `CC[n+]1ccc(Nc2ccc(NC(=O)c3ccc(Nc4cc[n+](CC)c5ccc([N+](=O)[O-])cc45)cc3)cc2)cc1`, the growth in the test on SK-MEL-2 melanoma is 111%; in the test on SN12C renal, 86%; with UO-31 renal it was 91.4%; in the test with TK-10 renal, 152%; with CAKI-1 renal, 94.2%; in the test with A498 renal, 103%. In addition, the growth in the test with MOLT-4 leukemia was 93.3%; with SR leukemia, 75.7%; with RPMI-8226 leukemia it was 41.9%; in the test on OVCAR-8 ovarian, 79%; in the test with OVCAR-5 ovarian it was 107%; in the test on OVCAR-4 ovarian, 56.8%. In addition, the growth is 84.5% in the test with SK-OV-3 ovarian; 115% in the test on IGROV1 ovarian; 91.8% in the test on OVCAR-3 ovarian; 97% in the test on HS 578T breast; 106% in the test with NCI/ADR-RES ovarian.
For `N=C1C=C(N)C(=O)c2ccccc21`, the growth is -53.6% (active) with SK-MEL-2 melanoma; -66.9% (active) in the test on SN12C renal; -86.3% (active) in the test with UO-31 renal; -67.5% (active) in the test on TK-10 renal; -81.6% (active) in the test with ACHN renal; -47.7% (active) in the test on CAKI-1 renal. Besides, the growth is 3.15% (active) in the test on CCRF-CEM leukemia; -25% (active) in the test on MOLT-4 leukemia; 1.77% (active) in the test on SR leukemia; 5.15% (active) in the test with RPMI-8226 leukemia; -20.1% (active) in the test with OVCAR-8 ovarian; -85.8% (active) with OVCAR-5 ovarian. The growth in the test on OVCAR-4 ovarian was -99.6% (active); in the test on SK-OV-3 ovarian, -87% (active); in the test on IGROV1 ovarian, -37.6% (active); in the test with OVCAR-3 ovarian, -87.6% (active).
`O=C(/C=C/C(Cl)(Cl)Cl)Nc1ccc(Cl)cc1`: the growth with SK-MEL-2 melanoma was 84.6%; in the test with SN12C renal, 101%; in the test on TK-10 renal, 129%; in the test with ACHN renal, 104%; in the test on CAKI-1 renal, 101%; with A498 renal, 101%. In addition, the growth with CCRF-CEM leukemia is 73.2%; in the test with SR leukemia it was 40.1%; in the test with RPMI-8226 leukemia, 75.3%; in the test on OVCAR-5 ovarian it was 93.7%; in the test with OVCAR-4 ovarian it was 115%; in the test on SK-OV-3 ovarian, 110%. Further, the growth is -76.5% (active) in the test on IGROV1 ovarian, 119% in the test on OVCAR-3 ovarian, 105% in the test with HS 578T breast and 95.5% in the test on NCI/ADR-RES ovarian.
In the case of `C/C(=N\NC(=S)N1CC2CCC(CC2)C1)c1ccccn1`, the growth in the test with EKVX NSCLC is -6.66% (active); in the test on SN12C renal, 4.27% (active); with UO-31 renal, -8.11% (active); with TK-10 renal, 21.6%; with ACHN renal, 15.1%; with CAKI-1 renal, 0.118% (active). The growth is -12.4% (active) in the test with A498 renal; 3.63% (active) in the test on CCRF-CEM leukemia; 3.87% (active) in the test on MOLT-4 leukemia; -10.1% (active) in the test with SR leukemia; -6.26% (active) in the test on RPMI-8226 leukemia; 18.2% in the test on OVCAR-8 ovarian. Moreover, the growth is 24.5% in the test on OVCAR-5 ovarian; -41.2% (active) in the test with OVCAR-4 ovarian; 18.9% in the test on SK-OV-3 ovarian; 5.07% (active) with IGROV1 ovarian; -17.7% (active) with OVCAR-3 ovarian; 16.3% in the test on HS 578T breast. Further, in the test on NCI/ADR-RES ovarian, the growth was 12.6%.
Consider `NCCCN(CCCN)CCCNCc1c2ccccc2c(CNCCCN(CCCN)CCCN)c2ccccc12`, for which the growth in the test on EKVX NSCLC is 89.4%; in the test with SN12C renal, 110%; with TK-10 renal, 97.5%; in the test with ACHN renal, 100%; in the test on A498 renal, 95.4%; in the test on CCRF-CEM leukemia it was 102%. Further, the growth in the test on MOLT-4 leukemia is 98.8%; in the test with SR leukemia it was 96.6%; in the test on RPMI-8226 leukemia, 91.7%; with OVCAR-8 ovarian, 98.5%; in the test with OVCAR-5 ovarian, 108%; in the test on OVCAR-4 ovarian, 99.8%. For the same compound, the growth in the test with SK-OV-3 ovarian is 100%; in the test with IGROV1 ovarian it was 114%; in the test with OVCAR-3 ovarian, 107%; with HS 578T breast, 92.6%; in the test with NCI/ADR-RES ovarian it was 93.9%.
Take `Clc1ccccc1C(c1ccccc1)(c1ccccc1)n1ccnc1`: the growth with EKVX NSCLC is 25.9%; with SN12C renal it was 48.2%; with UO-31 renal, 12.1%; with ACHN renal it was 32.7%; in the test with CAKI-1 renal, 20.6%; in the test with A498 renal, 58.7%. The growth was 17.3% in the test with MOLT-4 leukemia; 19.2% in the test on SR leukemia; 18.7% with RPMI-8226 leukemia; 29.1% in the test on OVCAR-8 ovarian; 57.8% in the test with OVCAR-5 ovarian; 33.2% in the test on OVCAR-4 ovarian. Moreover, the growth in the test with SK-OV-3 ovarian is 69.3%; in the test on IGROV1 ovarian it was 55.5%; in the test on OVCAR-3 ovarian, 29.3%; in the test on HS 578T breast, 58.2%.
Take `S=C=Nc1ccc(N2CCOCC2)cc1`: the growth was 91.7% in the test on EKVX NSCLC; 104% in the test on SN12C renal; 84.5% in the test with UO-31 renal; 93.2% in the test on TK-10 renal; 96.1% in the test with ACHN renal; 95.9% with CAKI-1 renal. Moreover, the growth was 96.5% in the test on A498 renal; 80.6% in the test with CCRF-CEM leukemia; 92.5% in the test on MOLT-4 leukemia; 71.2% in the test with SR leukemia; 87.8% in the test with RPMI-8226 leukemia; 102% in the test on OVCAR-8 ovarian. Further, the growth in the test on OVCAR-5 ovarian was 97.6%; in the test with OVCAR-4 ovarian it was 106%; with SK-OV-3 ovarian it was 93%; in the test with IGROV1 ovarian it was 96.9%; in the test with OVCAR-3 ovarian, 109%; with HS 578T breast it was 99.3%. Besides, the growth with NCI/ADR-RES ovarian is 101%.
On to `CN1CSC(=S)N(Cc2ccccc2)C1`, for which the growth in the test with EKVX NSCLC was 118%; in the test with SN12C renal it was 99.9%; in the test on UO-31 renal it was 69.5%; in the test on TK-10 renal, 28.6%; in the test on ACHN renal, 102%; in the test with CAKI-1 renal, 80%. The growth was 145% in the test with A498 renal; 59.3% with CCRF-CEM leukemia; 64.5% in the test with MOLT-4 leukemia; 31.4% in the test with RPMI-8226 leukemia; 97.8% with OVCAR-8 ovarian; 103% in the test on OVCAR-5 ovarian. For the same compound, the growth in the test with OVCAR-4 ovarian is 112%; in the test with SK-OV-3 ovarian, 114%; with IGROV1 ovarian, 92.9%; in the test with OVCAR-3 ovarian it was 65%; in the test with HS 578T breast, 108%; in the test on NCI/ADR-RES ovarian, 102%.
